Among all 2,100 compounds or so, about 650 (31%) were called active. Roughly 16% stayed inconclusive and do not appear here. Some of the results follow. Values without a mark were called inactive. The call rests on the fitted dose curve; in most records, active means well fitted inhibition curve with a large enough effect; inconclusive means small, poorly fitted or top-dose-only effect; inactive means flat fitted curve, though single readings scatter.
Assay: qHTS for inhibitors of Vif-A3G interactions: Cherry picks; further: nearly all actives have a fitted effect of over 80% in size; on activity, negative = fluorescence increase: % of control where 0% means no effect
Details: HeLa A3G-eYFP + Vif (tagged APOBEC3G with the HIV-1 protein that degrades it), 24 h; Potency: eYFP fluorescence increase; series mostly up to 36.9 µM; activity, negative = fluorescence increase: at the top concentration
How it was run: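 Cherry-picked compounds tested at several concentrations on A3G-eYFP/Vif HeLa cells for 24 hours; loss of Vif-driven degradation read as eYFP fluorescence by cytometric plate imaging, 488 nm excitation, 500-530 nm emission.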
Potency means the concentration at half of the fitted maximal effect.

Row | Compound | activity, negative = fluorescence increase | Potency
1 | CC(=O)N/N=C/c1cc(C(C)C)cc(/C=N/NC(C)=O)c1O | – | 23.1 µM (active)
2 | Cc1ccc(C(=O)O)cc1Nc1nc2ccccc2n2nnnc12 | -17.3% [at 46.1 µM] | –
3 | O=c1[nH]c2ccccc2n2c(C(F)(F)F)nnc12 | – | 16.4 µM (active)
4 | CC(C)OC(=O)c1cc(C(=O)c2cc(F)ccc2O)coc1=N | – | 20.6 µM (active)
5 | C#CCSc1nc(-c2cccs2)ccc1C#N | – | 8.2 µM (active)
6 | CCOC(=O)Cc1ccc(Nc2nc3cc(-c4sccc4C)sc3c(=O)n2C)cc1 | 1.41% | –
7 | COCCNC(=S)N/N=C(\C)c1ccccc1O | -20.4% [at 46.1 µM] | –
8 | COc1ccc(-c2coc3cc4oc(=O)cc(-c5ccccc5)c4cc23)cc1F | -6.21% | –
9 | CCCN1CCc2c(sc(NC(=O)c3ccc(S(=O)(=O)N(C)c4ccccc4)cc3)c2C(=O)NC)C1 | – | 18.4 µM (active)
10 | Cc1cccc(C)c1NC(=S)NC(C)CCc1ccccc1 (stereo not given) | 8.84% [at 46.1 µM] | –
11 | O=C(c1ccccc1)C1C(=O)c2ccccc2C1=O | 11.2% [at 46.1 µM] | –
12 | Cc1ccc(-c2cc(-c3ccco3)c3c(N)c(C(=O)NN)oc3n2)cc1 | – | 20.6 µM (active)
13 | Nc1c(C(=O)Nc2nc3ccccc3s2)sc2nc(-c3cccs3)ccc12 | – | 18.4 µM (active)
14 | Cc1cc(-c2ccccc2)nc(N/N=C/c2ccccc2F)n1 | 4.5% [at 46.1 µM] | –
15 | COC(=O)C1C2CC3c4[nH]c5cc(OC)ccc5c4CCN3CC2CC(OC2CCCCO2)C1OC (stereo not given) | – | 20.6 µM (active)
16 | CCCn1nnc(NC(=S)NC(=O)c2ccccc2OC)n1 | 13.5% [at 46.1 µM] | –
17 | Cc1ccc(C(=O)CSc2nc(-c3ccccc3)ccc2C#N)cc1 | – | 18.4 µM (active)
18 | CCOC(=O)c1c(-c2ccc(C)cc2)csc1NC(=O)/C(C#N)=C/c1ccc(O)c(OC)c1 | -17.2% | –
19 | CCN(Cc1ccccc1)c1ccc(/C=C(\C#N)c2ccccn2)cc1 | -5.57% [at 46.1 µM] | –
20 | O=C(NCCc1ccccc1Cl)c1ccc(Cn2c(=O)c3cccn3c3cccnc32)cc1 | – | 18.4 µM (active)
21 | COc1cc(N2CCCC2)c(OC)cc1/C=C(/C#N)c1ccc(F)cc1 | – | 18.4 µM (active)
22 | COc1ccc(NC(=O)C2Cc3c(-c4ccc(NC(C)=O)cc4)ccnc3O2)cn1 (stereo not given) | -12.1% | –

Row | Compound | activity, negative = fluorescence increase | Potency
23 | CCN(CC)S(=O)(=O)c1cc([N+](=O)[O-])ccc1N=Nc1c(O)[nH]c2ccccc12 | – | 20.6 µM (active)
24 | CCc1cc[n+](-c2nc3ccccc3nc2[N-]S(=O)(=O)c2ccc(Br)s2)cc1 | – | 20.6 µM (active)
25 | Cc1cccc(C=Nc2ccccc2C(N)=O)c1 | 3.09% | –
26 | Cc1ccc2[nH]cc(/C=C/c3cc[n+](C)cc3)c2c1 | – | 4.44 µM (active)
27 | C=CCOC(=O)C1=C(C)NC(C)=C(C(=O)OCC=C)C1c1cn(-c2ccccc2)nc1-c1ccco1 | 3.24% | –
28 | Cc1ccc(C(=O)CSC2=C(C#N)C(c3ccco3)C3=C(CCCC3=O)N2)cc1 (stereo not given) | -2.89% | –
29 | COc1ccc(-c2cnc3c(NC=O)cc(-c4ccoc4)cn23)cc1OC | -15.1% | –
30 | CCN(C)c1ccc(/C=N\n2nnnc2N)cc1 | -4.68% | –
31 | COc1cccc(Sc2ccccc2/C=N/NC(N)=O)c1 | -2.6% | –
32 | Cc1cc(N2CCCC2)ccc1/C=C1\NC(=S)N(C)C1=O | – | 3.66 µM (active)
33 | Cc1ccc(NC(=S)Nc2ccccn2)c(C)c1 | 7.06% [at 46.1 µM] | –
34 | CCN(CC)c1nc2cc(OC)ccc2cc1C#N | 6.08% [at 46.1 µM] | –
35 | Cc1ccc2nc(-c3ccccn3)c(NC3CCCC3)n2c1 | 9.97% [at 46.1 µM] | –
36 | COc1cc(C(=O)c2ccc3c(c2)OCO3)cc(OC)c1OC | -6.58% | –
37 | CCN(CC)c1ccc(NC(=O)c2cccc(F)c2)c(C)c1 | -9.15% | –
38 | Cc1ccc(S(=O)(=O)Nc2cc(-c3nn(C)c(=O)c4ccccc34)ccc2N2CCOCC2)cc1 | -12.2% | –
39 | CCOc1ccc(CN2C(=O)c3ccccc3Sc3ccc(C(=O)O)cc32)cc1 | 0.283% [at 46.1 µM] | –
40 | Oc1ccc(C2=NNC(=NCc3ccc4c(c3)OCO4)SC2)c(O)c1 | -6.47% | –
41 | C=CCNC(=S)N/N=C/c1ccc(C)cc1C | 7.22% [at 46.1 µM] | –
42 | COc1cc2c(cc1OC)C(C)N(C(=O)c1cc(C)on1)CC2 (stereo not given) | -1.83% | –
43 | CCOC(=O)C1=C(Cc2ccc(F)cc2)C(=O)c2ccccc2C1=O | – | 20.6 µM (active)
44 | Cc1cc(NC(=O)CSc2nc(-c3cccs3)nc3ccccc23)no1 | -19.4% | –

Row | Compound | activity, negative = fluorescence increase | Potency
45 | CCC(=O)NC(=S)Nc1cccc(Cl)c1N1CCCC1 | -1.38% [at 46.1 µM] | –
46 | O=[N+]([O-])c1ccccc1C1Nc2cccc3cccc(c23)N1 | 9.33% [at 46.1 µM] | –
47 | COc1cc(CNCCSc2nnnn2C)ccc1OCc1c(F)cccc1Cl | -0.389% [at 46.1 µM] | –
48 | Nc1c(N(CCC2=CCCCC2)C(=O)c2ccc([N+](=O)[O-])o2)c(=O)[nH]c(=O)n1Cc1ccccc1 | – | 18.4 µM (active)
49 | Cc1cccc(-c2noc(-c3ccc(NCc4ccco4)c([N+](=O)[O-])c3)n2)c1 | – | 16.4 µM (active)
50 | CC1CC(C)CN(CC(=O)c2c[nH]c3ccccc23)C1 (stereo not given) | – | 18.4 µM (active)
51 | COc1ccc(NC(=O)c2c(Cl)n(C)c3ccccc23)cc1 | -3.6% | –
52 | COc1cc(SC)ccc1C(=O)N1CCN(c2ccccc2OC)CC1 | -7.48% | –
53 | NC(=O)c1c(Nc2nc3c(F)cccc3s2)sc2c1CCCC2 | -22.3% | –
54 | N#C/C(=C/c1ccc(-c2ccc([N+](=O)[O-])cc2)o1)C(=O)Nc1nc(-c2cccs2)cs1 | -19.8% [at 46.1 µM] | –
55 | CCOC(=O)N1C/C(=C\c2ccccc2)C(=O)/C(=C/c2ccccc2)C1 | 1.58% | –
56 | CCOc1cc(C(=O)NN=C2CCCC2)cc(OCC)c1OCC | -3.08% | –
57 | COc1cccc(CNCCSc2nnnn2C)c1OCc1ccc(F)cc1 | 2.21% [at 46.1 µM] | –
58 | C=CCOC(=O)C1=C(C)Nc2nnnn2C1c1cccs1 (stereo not given) | -3.28% | –
59 | N#C/C(=C/c1ccc(N2CCCCCC2)o1)c1ccc(Cl)cc1 | – | 0.651 µM (active)
60 | Cc1cccc(-n2c(N)c(-c3nc4ccccc4n3C)c3nc4ccccc4nc32)c1 | -4.05% [at 46.1 µM] | –
61 | COc1cc(/C=C(\C#N)c2nc3ccc(C)cc3[nH]2)ccc1OC(C)C | – | 20.6 µM (active)
62 | CCCSc1nnc(N2C(=O)C(O)=C(C(=O)c3ccco3)C2c2ccccc2F)s1 (stereo not given) | -1.17% [at 46.1 µM] | –
63 | CCn1c(SCC(=O)N/N=C/c2ccc(C)s2)nc2ccccc21 | -3.11% | –
64 | CCOC(=O)c1cc(-c2ccccc2C)n(CC2CC(c3ccc(OC)cc3)=NO2)n1 (stereo not given) | -4.85% | –
65 | C=CCN1C(=O)/C(=C2/Sc3ccc(OC)cc3N2C)SC1=Nc1cccc(O)c1 | – | 18.4 µM (active)

Reference: PubChem BioAssay AID651812 (National Center for Advancing Translational Sciences (NCATS), 2012)
